{"source": "PubChem BioAssay (Tox21)", "note": "Values without a mark were called inactive. Calls of active or inactive are those of the source. The call rests on the fitted dose curve; in most records, active means well fitted curve in the direction sought with a large enough effect in the repeat runs; inconclusive means weak or mixed curves; inactive means flat fitted curve, though single readings scatter. On the % scale 0 is the no-effect control and ±100 the full control effect."}
{"test": "qHTS assay to test for compound auto fluorescence at 460 nm (blue) in HEK293 cells (AID 720678)", "settings": "blue autofluorescence 405/460 nm; series mostly up to 91.3 µM", "from_the_text": "National Center for Advancing Translational Sciences [NCATS]\nNIH Chemical Genomics Center [NCGC]\nU.S. Environmental Protection Agency [EPA]\nNational Institutes of Environmental Health Sciences [NIEHS]\nNational Toxicology Program [NTP]\nU.S. Food and Drug Administration [FDA]\nCompound auto fluorescence often interferes with screening of the compound library against various biological targets and signaling pathways. Some of these compounds may have fluorophoric properties. Such properties may interfere with the assay outputs resulting in false positives and/or negatives. To decrease such complications and ensure the compound activities are relevant in terms of biological response, the Tox21 10K compound library was screened for auto fluorescence.\nFrom the fluorophores used as reporter signals in our screening assays, the auto fluorescence equivalencies of compounds against three fluorophores have been evaluated: Triamterene, Fluorescein and Rose Bengal sodium for blue, green and red fluorescence, respectively. The fluorescence intensities were measured using Excitation/Emission wavelengths at 405/460nm, 485/535nm and 540/590nm for blue, green and red labels, respectively. This assay includes the blue fluorescence data.\nTox21 Assay Protocol Summary:\n2,000 HEK293 cells in 5 uL of culture medium containing 10% dialyzed FBS per well were dispensed into black wall/clear bottom 1536-well plates using a Multidrop Combi Dispenser (Thermo Scientific). The assay plates were incubated for 4-5 hr at 37C to allow cell attachment to the well bottom, followed by the transfer of 23 nL compound or DMSO vehicle by a pintool work station (Kalypsys, San Diego, CA). After the assay plates were incubated overnight at 37C and 5% CO2, fluorescence intensities in the assay plates were measured by an Envision (PerkinElmer, Shelton, CT) plate reader using three labels for measuring blue, green and red fluorescence at […] 460, 535 and 590nm respectively."}
{"smiles": "CN(C)CCN(Cc1ccc(Cl)cc1)c1ccccn1", "fluorescence, % of triamterene": "0.037% [at 18.6 µM]"}
{"smiles": "OC(CN1CCC(Cc2ccc(F)cc2)CC1)c1ccc(Cl)cc1", "note": "(stereo not given)", "outcome": "inactive"}
{"smiles": "O=P(O)(OCc1ccccc1)OCc1ccccc1", "outcome": "inactive"}
{"smiles": "COC(C)(C)CCO", "outcome": "inactive"}
{"smiles": "O=C(O)CNCC(=O)O", "fluorescence, % of triamterene": "-0.267% [at 3.72 µM]"}
{"smiles": "COC(=O)c1ccc(I)cc1S(=O)(=O)NC(=O)Nc1nc(C)nc(OC)n1", "outcome": "inactive"}
{"smiles": "C=C(C)C(=O)OCCOCC", "outcome": "inactive"}
{"smiles": "O=C(O)CC(=O)C(=O)O", "outcome": "inactive"}
{"smiles": "Nc1cccc([N+](=O)[O-])c1", "outcome": "inactive"}
{"smiles": "CC[N+](C)(CC)CCOC(=O)C(O)(c1ccccc1)C1CCCCC1", "note": "(stereo not given)", "outcome": "inactive"}
{"smiles": "COc1cccc(N(C)C(=S)Oc2ccc3c(c2)CCCC3)n1", "outcome": "inactive"}
{"smiles": "Cc1cccc(C)c1NC(=O)CN(CC(=O)O)CC(=O)O", "outcome": "inactive"}
{"smiles": "CCOC(=O)NCCOc1ccc(Oc2ccccc2)cc1", "outcome": "inactive"}
{"smiles": "CC(=O)c1cccc([N+](=O)[O-])c1", "outcome": "inactive"}
{"smiles": "O=[N+]([O-])c1cccc(S(=O)(=O)O)c1", "outcome": "inactive"}
{"smiles": "CC(C)Nc1ccc(NC(C)C)c2c1C(=O)c1ccccc1C2=O", "outcome": "inactive"}
{"smiles": "CCCCC(=O)OCC(=O)[C@H]1[C@H](C)C[C@H]2[C@@H]3C[C@H](F)C4=CC(=O)C=C[C@]4(C)[C@@]3(F)[C@@H](O)C[C@@]21C", "outcome": "inactive"}
{"smiles": "CCCCNc1ccc(C(=O)OCCOCCOCCOCCOCCOCCOCCOCCOCCOC)cc1", "fluorescence, % of triamterene": "-0.29% [at 18.6 µM]"}
{"smiles": "O=C(O)c1ccco1", "outcome": "inactive"}
{"smiles": "COc1cc2c(cc1OC)C(C(C(=O)N(CCc1ccc(OC)c(OC)c1OC)CCc1ccc(OC)c(OC)c1OC)c1ccccc1)=NCC2", "note": "(stereo not given)", "outcome": "inactive"}
{"smiles": "CN1C[C@H]2c3ccccc3Oc3ccc(Cl)cc3[C@@H]2C1", "outcome": "inactive"}
{"smiles": "ClCCOCCOCCCl", "outcome": "inactive"}
{"smiles": "C=CCOC(=O)CCC1CCCCC1", "outcome": "inactive"}
{"smiles": "CNCCCN1c2ccccc2CCc2ccccc21", "fluorescence, % of triamterene": "0.119% [at 18.6 µM]"}
{"smiles": "COc1cc(Cl)c(OC)cc1N", "outcome": "inactive"}
{"smiles": "C[C@H]1C[C@H]2[C@@H]3CCC4=CC(=O)C=C[C@]4(C)[C@@]3(Cl)[C@@H](O)C[C@]2(C)[C@@]1(O)C(=O)CO", "outcome": "inactive"}
{"smiles": "CCCCCCCCCCO[C@@H]1O[C@H](CO)[C@@H](O)[C@H](O)[C@H]1O", "outcome": "inactive"}
{"smiles": "CCN(CC)CCNc1ccc(CNC=O)c2sc3ccc(OC)cc3c(=O)c12", "outcome": "inactive"}
{"smiles": "CC1=CCCC(C)(C)C12CCC(C)O2", "note": "(stereo not given)", "outcome": "inactive"}
{"smiles": "Nc1ccccc1S(=O)(=O)c1ccccc1", "outcome": "inactive"}
{"smiles": "Cc1cccc(C)c1OCC(=O)N[C@@H](Cc1ccccc1)[C@@H](O)C[C@H](Cc1ccccc1)NC(=O)[C@H](C(C)C)N1CCCNC1=O", "outcome": "inactive"}
{"smiles": "CC(C)OC(=O)C(C)N(C(=O)c1ccccc1)c1ccc(F)c(Cl)c1", "note": "(stereo not given)", "outcome": "inactive"}
{"smiles": "O=CC1CC=CCC1", "note": "(stereo not given)", "outcome": "inactive"}
{"smiles": "OCCN1CCN(CCCN2c3ccccc3C=Cc3ccccc32)CC1", "outcome": "inactive"}
{"smiles": "C=C(C)C(=O)OCCO", "outcome": "inactive"}
{"smiles": "O=C1OC(=O)C2C3C=CC(C3)C12", "note": "(stereo not given)", "outcome": "inactive"}
{"smiles": "C=CC(=O)OCCOc1ccccc1", "outcome": "inactive"}
{"smiles": "O=C(OCCc1ccccc1)c1ccccc1", "outcome": "inactive"}
{"smiles": "Cn1c(=O)cc(Oc2ccc(F)cc2F)c2cnc(NCC(C)(C)O)nc21", "outcome": "inactive"}
{"smiles": "CCCNCC(O)COc1ccccc1C(=O)CCc1ccccc1", "note": "(stereo not given)", "outcome": "inactive"}
